ssDAF12 agonist – activators of S. stercoralis DAF-12 nuclear receptor; activation, % at 6.8 µM; hit rate 1% among 370,000; AID 652126; HEK293 ssDAF-12/GRIP1 lit1-tk-luc reporter, luminescence; % of 3 µM dafachronic acid response;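 active = activation above the mean over all tested compounds plus 3 SD, cut at about 0.9% in these data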;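 also: 0% = DMSO-only wells and 100% = 3 µM delta7-dafachronic acid wells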
FXN GAA850 act – increases GAA850 frataxin promoter reporter activity. HEK293 lucGAA850 FXN promoter luciferase reporter, 24 h; percent of 10 µM SAHA response. activation, % at 6 µM. hit rate 0.56% among 360,000. AID 540364;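 active = activation above the average of all compounds screened plus 3 SD, cutoff fixed separately per campaign, cut at about 7.5% in these data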;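 also: 0% = DMSO wells and 100% = 10 µM SAHA wells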
hcDAF-12 act – activates DAF-12 receptor from parasite H. contortus | HEK293 hcDAF-12 lit1-tk-luc reporter, luminescence; 0% DMSO, 100% Δ7-dafachronic acid | activation, % at 6.8 µM | hit rate 1.4% among 370,000;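 active = activation above the mean of all tested compounds plus 3 SD, cut at about 5.5% in these data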;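 also: 100% = response to 3 µM Δ7-dafachronic acid high control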
DAX1 inh-1 – inhibitors of DAX1 repression of SF-1 activated StAR promoter. HEK293T StAR-luciferase reporter, SF-1/DAX-1 repression relief. AID 652010. inhibition, % at 6.8 µM. hit rate 1.1% among 370,000;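 active = inhibition above the mean over all tested compounds plus 3 SD, cut at about 3.6% in these data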;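 also: 0% = DAX-1 cells with DMSO and 100% = cells lacking DAX-1 with DMSO; higher inhibition means more luminescence from relief of DAX-1 repression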
DAX1 inh-2 – inhibitors of human orphan nuclear receptor DAX1 (NR0B1) | HEK293 Gal4-DAX1 luciferase reporter, luminescence | inhibition, % at 6.75 µM | hit rate 0.99% among 340,000 | AID 504766;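 active = inhibition above the mean over all tested compounds plus 3 SD, cut at about 4.2% in these data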;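 also: 0% = DAX1-transfected cells with DMSO and 100% = empty-vector control cells with DMSO; inhibition shows as a rise in luminescence from relieved DAX1 repression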
hgDAF12 agonist – hgDAF-12 agonism, primary luciferase screen; hit rate 1.8% among 370,000; HEK293 GAL4-hgDAF12 UAS-luciferase reporter, agonist luminescence; normalized to butyrate control; activation, % at 6.8 µM;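 active = activation above a cutoff set at the mean of all screened compounds plus 3 SD, cut at about 10% in these data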;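 also: 0% = DMSO wells and 100% = sodium butyrate wells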
GAA30 FXN cntr – counter-screen for GAA850 frataxin promoter activators: GAA30 promoter activation; shares compounds with FXN GAA850 act; HEK293 lucGAA30 FXN promoter luciferase, 24 h; DMSO = 0%, 5 µM ipriflavone = 100%; activation, % at 6 µM; hit rate 66% among 1,900;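 active = mean activation above the mean of solvent-only control wells plus 3 SD, cut at about 22% in these data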;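 also: counterscreen of GAA850 promoter hits where activity marks nonselective or luminescence artifacts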
FXN GAA850 conf – confirmation of GAA850 frataxin (FXN) promoter activators; shares compounds with FXN GAA850 act; HEK293 lucGAA850 FXN promoter luciferase reporter, 24 h; 100% = activation by SAHA; activation, % at 6 µM; hit rate 86% among 1,900;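 active = mean activation above a set limit taken from the primary screen, cut at about 8% in these data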;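 also: 0% = DMSO wells and 100% = 10 µM SAHA wells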
DAX1 inh confirm – confirmation of human DAX1 (NR0B1) inhibitors | shares compounds with DAX1 inh-1 | HEK293T StAR-promoter luciferase reporter, SF-1/DAX-1 repression | inhibition, % at 6.8 µM | hit rate 87% among 2,400;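 active = inhibition above the average of every tested compound plus 3 SD, cut at about 3.8% in these data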;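 also: 0% = DAX-1 cells with DMSO and 100% = no DAX-1 control cells with DMSO; active compounds raise luminescence by relieving repression of the StAR reporter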
SF1 AF2mut Luc – nonselective inhibitor or artifact in SF-1 mutant DAX1 counter-screen; shares compounds with DAX1 inh-1; HEK293 StAR-luciferase, SF-1 AF2 mutant, luminescence; inhibition, % at 6.8 µM; hit rate 78% among 2,400;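 active = inhibition above the mean of all tested compounds plus 3 SD, cut at about 3% in these data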;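 also: 0% = DAX-1 transfected cells with DMSO and 100% = cells without DAX-1 with DMSO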
LXRb hcDAF ctr – activates human LXR-beta, counter-screen for hcDAF-12 agonists; shares compounds with hcDAF-12 act; activation, % at 6.8 µM; 3,400 tested, under 10 active; HEK293 Gal4-LXR tk-luc reporter, luminescence, 24 h; normalized: DMSO 0%, positive control 100%;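 active = mean percent activation of the reporter above a cutoff set as the average over tested compounds plus their standard deviation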
Target sequence (P55055 whole entry, looked up, the tested form may be a part): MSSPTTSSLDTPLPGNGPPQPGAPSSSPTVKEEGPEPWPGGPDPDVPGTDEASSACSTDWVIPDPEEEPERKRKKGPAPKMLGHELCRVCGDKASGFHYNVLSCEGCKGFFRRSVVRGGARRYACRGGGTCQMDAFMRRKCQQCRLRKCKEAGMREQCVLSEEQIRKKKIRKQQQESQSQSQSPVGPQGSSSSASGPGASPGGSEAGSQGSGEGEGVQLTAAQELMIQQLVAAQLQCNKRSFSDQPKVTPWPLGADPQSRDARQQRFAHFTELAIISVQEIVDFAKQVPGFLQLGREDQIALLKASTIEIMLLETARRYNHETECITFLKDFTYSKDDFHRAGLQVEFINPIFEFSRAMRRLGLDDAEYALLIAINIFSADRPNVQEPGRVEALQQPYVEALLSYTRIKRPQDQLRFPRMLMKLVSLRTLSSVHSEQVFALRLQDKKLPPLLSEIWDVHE
hcDAF12 conf – confirmation of H. contortus DAF-12 agonists; shares compounds with hcDAF-12 act; HEK293 hcDAF-12 lit1-tk-luc reporter, luminescence; % of Δ7-dafachronic acid response; activation, % at 6.8 µM; hit rate 61% among 3,400;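 active = mean activation across triplicate tests above the threshold derived from the earlier primary screen, cut at about 5.5% in these data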;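 also: 0% = DMSO only wells and 100% = 3 µM Δ7-dafachronic acid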
hgDAF12 ag – hgDAF-12 agonism, confirmation assay | shares compounds with hgDAF12 agonist | HEK293 GAL4-hgDAF12 luciferase reporter, agonist mode; percent of butyrate response | activation, % at 6.8 µM | hit rate 80% among 3,300 | AID 743050;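 active = mean activation over triplicate wells above the hit cutoff derived from the earlier primary screen, cut at about 11% in these data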;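 also: 0% = DMSO low control and 100% = 2 mM sodium butyrate high control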
LXR ag 2 – activates human LXR-beta, counter-screen for DAF-12 agonists | HEK293 Gal4-LXR luciferase reporter, 24 h | shares compounds with hgDAF12 agonist | AID 743051 | 3,300 tested, under 10 active | activation, % at 6.8 µM;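 active = mean activation of the triplicate above a set limit carried over from the primary screen, none filed active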
* hit, by the source's call; · = not tested or not shown. An excerpt weighted towards active compounds, which were near 4.5% of everything screened.

SMILES | ssDAF12 agonist | FXN GAA850 act | hcDAF-12 act | DAX1 inh-1 | DAX1 inh-2 | hgDAF12 agonist | GAA30 FXN cntr | FXN GAA850 conf | hgDAF12 ag | LXR ag 2 | others
CCCCNC(=O)c1cc(-c2ccc(F)cc2)on1 | 1 | 32* | 2 | 0 | 4 | 34* | 166* | 79* | 42* | 1
Nc1cccc2c1C(=O)N(CCOc1ccc(F)cc1)C2=O | 0 | 8.1* | 11* | 3 | 1 | 17* | 106* | 26* | 18* | 1 | LXRb hcDAF ctr=2;hcDAF12 conf=9.3*
Cc1nc2ccc(-c3nc4ccccc4[nH]3)cc2[nH]1 | 0 | 7.8* | 8.3* | 5.6* | 0 | 19* | 129* | 38* | 19* | 1 | DAX1 inh confirm=12*;SF1 AF2mut Luc=6.4*;LXRb hcDAF ctr=1;hcDAF12 conf=8.1*
O=C(c1ccc(CS(=O)c2cccc(Cl)c2)o1)N1CCN(C2CCCCC2)CC1 (stereo unspecified) | -1 | 4 | 0 | 2 | 1 | -1 | · | · | · | ·
CC(=O)c1ccc(OCc2cc(C(=O)N(C)Cc3ccon3)no2)cc1 | -1 | 1 | -1 | 0 | 0 | -1 | · | · | · | ·
O=C(NN=C1C2CC3CC(C2)CC1C3)c1cccs1 | 0 | 8.8* | 5 | 7.4* | 3 | 14* | 24* | 11* | 1 | 0 | DAX1 inh confirm=3;SF1 AF2mut Luc=1
COc1ccccc1C(=O)Nc1ccc(Br)c2cccnc12 | -1 | 0 | -2 | 0 | 0 | 2 | · | · | · | ·
O=S1(=O)C=CCN1Cc1cn(Cc2ccc(C(F)(F)F)cc2)nn1 | -1 | · | -2 | 0 | · | 1 | · | · | · | ·
Cc1ccc(-c2nnc(SCC(=O)Nc3ccc(F)cc3F)n2Cc2ccco2)cc1 | -2 | · | -2 | 1 | · | 2 | · | · | · | ·
O=C(NCCc1ccccc1)c1cc(-c2ccco2)on1 | 1 | 13* | 5.6* | 2 | 2 | 46* | 153* | 54* | 53* | 1
COc1ccc(/C(C)=N/N2C(=O)c3ccccc3NC2c2ccc(O)c(OC)c2)cc1 (stereo unspecified) | -1 | -1 | 3 | 1 | 2 | 9 | · | · | · | ·
Cc1ccnc(Nc2nc(-c3ccc(Cl)cc3)cs2)c1 | -1 | 3 | 2 | 1 | 1 | 7 | · | · | · | ·
O=C(Nc1ccc2c(c1)OCO2)c1n[nH]c(=O)c2ccccc12 | -1 | 9.8* | 2 | 3 | 2 | 18* | 100* | 40* | 9 | 1
Nc1ccn([C@@H]2O[C@H](C(=O)NCC(=O)N3CCOCC3)[C@@H](O)[C@H]2O)c(=O)n1 | -1 | · | 0 | -1 | · | -2 | · | · | · | ·
O=C(Nc1ccc2c(c1)OCO2)c1ccc(Br)s1 | 1.6* | 20* | 13* | 4.3* | 2 | 25* | 108* | 38* | 22* | 1 | LXRb hcDAF ctr=2;hcDAF12 conf=15*

High-throughput results as filed in PubChem BioAssay.
